Sfp inh: blocks B. subtilis Sfp PPTase activity | Potency, µM, inactives show largest response in the series, negative = inhibition, actives largely listed as inhibitors | Biochemical Sfp PPTase activity, qHTS | AID 1490 | 310,000 tested, 3.5% active;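 also: the enzyme is Sfp with the accession as filed and its product quenches rhodamine fluorescence; potency is read from the fitted curve at half-maximal effect; 0% = enzyme reaction without inhibitor and -100% = no enzyme wells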
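Fluorescence-quenching assay: 15 nM Sfp-PPTase preincubated 15 min at room temperature with compound, then 5 uM rhodamine-CoA and 12.5 uM BHQ-2-labelled YbbR peptide added. Fluorescence (ex 525/em 598 nm) read at start and after 30 min; difference gives rate.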
PLK1 PBD block: PLK1 (human) polo-box domain binding inhibition | P53350 | Plk1 PBD binding of FITC phosphopeptide, fluorescence polarization | Potency, µM, without a hit: max response, negative = inhibition, most hits filed as inhibitors | 360,000 tested, 2.8% active; also: potency is read from the fitted curve at half-maximal effect; series mostly up to about 57 µM; % is scaled to controls: 0 for no effect and ±100 for the full control effect; nearly all actives have a fitted effect of over 65% in size
VDR inh: inhibitors of human vitamin D receptor. P11473. VDR-SRC2-3 peptide fluorescence polarization, 2 h. Potency, µM, for the others: max response, negative = inhibition, actives largely listed as inhibitors. 400,000 tested, 0.93% active. AID 504847; also: potency is read from the fitted curve at half-maximal effect; % is scaled to controls: 0 for no effect and ±100 for the full control effect
Target sequence (P11473 whole entry, looked up): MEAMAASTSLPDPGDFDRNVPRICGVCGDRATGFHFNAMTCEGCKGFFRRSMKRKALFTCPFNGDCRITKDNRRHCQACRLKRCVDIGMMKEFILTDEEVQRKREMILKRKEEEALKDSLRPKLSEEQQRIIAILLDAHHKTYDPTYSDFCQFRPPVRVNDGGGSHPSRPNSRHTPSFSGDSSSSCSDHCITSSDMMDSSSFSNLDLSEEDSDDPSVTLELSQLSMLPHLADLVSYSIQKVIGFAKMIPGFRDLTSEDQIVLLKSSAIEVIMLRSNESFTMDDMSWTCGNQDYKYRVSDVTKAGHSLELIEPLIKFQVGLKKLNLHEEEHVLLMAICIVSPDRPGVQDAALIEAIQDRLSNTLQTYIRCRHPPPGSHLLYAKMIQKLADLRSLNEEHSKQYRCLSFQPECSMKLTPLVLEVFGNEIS
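Measured by FP: displacement of SRC2-3 coactivator peptide from VDR by library compounds, following a two-hour ambient incubation.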
G9a block: inhibitors of human histone lysine methyltransferase G9a | Q96KQ7 | Potency, µM (series often up to 102 µM), for the others: at the highest dose activity, negative = inhibition, actives largely listed as inhibitors | 350,000 tested, 8.8% active | AID 504332 | G9a H3K9 monomethylation, AlphaScreen, 2 h; also: potency is read from the fitted curve at half-maximal effect; % is scaled to controls: 0 for no effect and ±100 for the full control effect; nearly all actives have a fitted effect of over 75% in size
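Using a bead-based AlphaScreen, monomethylated H3K9 product from 2 h room-temperature reactions (G9a 20 nM, peptide 500 nM, SAM 20 uM) was detected with 0.5 ug/mL rabbit anti-H3K9me1 antibody.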
Mm-Cpn inhibitor: M. maripaludis TRiC chaperonin inhibition. Potency, µM (doses to about 76.9 µM), inactives show at the highest dose activity, negative = inhibition, most hits filed as inhibitors. purified Mm-Cpn ATPase, ADP Transcreener TR-FRET. 330,000 tested, 0.031% active; also: potency is read from the fitted curve at half-maximal effect; % is scaled to controls: 0 for no effect and ±100 for the full control effect; nearly all actives have a fitted effect of over 80% in size
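TR-FRET (320 nm excitation; 590 and 665 nm emission) reports ADP made from 10 uM ATP by 25 nM enzyme; compounds were preincubated 10 min, reaction run 30 min, both at 37°C.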
CCT chaperon mod: cytosolic chaperonin activity modulation; purified chaperonin ATPase assay, HTRF ADP detection, 30 min; activity change, % (concentration not given with the values), hits read low; 360,000 tested, 0.3% active; in the data active = activity change below about -30%; also: % is scaled to controls: 0 for no effect and ±100 for the full control effect
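TRiC (40 or 20 nM final, by batch activity) in 30 mM Tris pH 7.4, 100 mM KCl, 5 mM MgCl2, 1 mM DTT was treated with compound at 76 uM single dose, then 10 uM ATP, 30 min at 37 °C. ADP was read by HTRF Transcreener.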
USP1 UbRho: USP1-UAF1 deubiquitinase inhibition validated | shares compounds with VDR inh | Ub-Rhodamine cleavage, fluorescence kinetic read | Potency, µM (titrated, usually from 56.8 µM), for the others: top-dose activity change, negative = inhibition, actives largely listed as inhibitors | 50 tested, 50% active | AID 540327
VDR inh confirm: confirmation of human vitamin D receptor inhibitors; shares compounds with VDR inh; VDR-coactivator inhibition assay, qHTS confirmation; Potency, µM, actives largely listed as inhibitors; 840 tested, 89% active; AID 602199; also: potency is read from the fitted curve at half-maximal effect
VDR FP: VDR (human) coactivator binding inhibition, fluorescein polarization | shares compounds with VDR inh | VDR-coactivator binding, fluorescein fluorescence polarization | Potency, µM (series often up to 57.1 µM), for inactives: at the top dose activity change, negative = inhibition, most hits filed as inhibitors | 840 tested, 48% active; also: potency is read from the fitted curve at half-maximal effect
VDR bla reporter: confirmation of human vitamin D receptor inhibitors in reporter cells. shares compounds with VDR inh. VDR beta-lactamase reporter cells, FRET ratio; cells co-treated with VDR agonist LG190178. Potency, µM (highest dose often 46.1 µM), for the others: top-dose activity change, negative = inhibition, actives largely listed as inhibitors. 840 tested, 23% active. AID 602202; also: potency is read from the fitted curve at half-maximal effect; % is scaled to controls: 0 for no effect and ±100 for the full control effect
VDR viability: cell toxicity, VDR inhibitor hit counter-screen; shares compounds with VDR inh; cytotoxicity counter-screen, cell viability, qHTS; Potency, µM (titrated, usually from 48.3 µM), without a hit: top-dose activity change, negative = cytotoxicity, actives largely listed as cytotoxic; 840 tested, 18% active; AID 602204;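 also: potency is read from the fitted curve at half-maximal effect; plate controls were DMSO for no effect and high-concentration cycloheximide for full effect; nearly all actives have a fitted effect of over 75% in size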
* hit, by the source's call; ? = inconclusive; · = no result shown; [ ] = dose if it differs, or a comment. Compounds with a hit are over-represented: about 10% of the library has one in this group of screens. Unless noted, calls follow the shape of the dose curve; as a rule, active = well fitted curve in the direction sought with a large enough effect; inconclusive = small, poorly fitted or top-dose-only effect, or another doubt; inactive = no such curve, though single readings can be large; an effect the other way counts as inactive or inconclusive.

SMILES | Sfp inh | PLK1 PBD block | VDR inh | G9a block | Mm-Cpn inhibitor | CCT chaperon mod | VDR inh confirm | VDR FP | VDR bla reporter | VDR viability | others
O=C(/C=C/c1ccc(O)c(O)c1)c1ccc(S(=O)(=O)N2CCCCCC2)cc1 | -13.3% | -7.7% | 79.4µM* | 5.01µM* | 1.3% | 1.6 | 23.8* | 25.1µM* | 22.3% | -6.0%
CCS(=O)(=O)c1ncc(Cl)c(C(=O)Nc2ccc(S(=O)(=O)N(C)c3ccccc3)cc2)n1 | ? | ? | ? | 39.8µM* | -17.9% | 0.8 | 4.47* | ? | ? | 7.52µM*
COc1ccc(COC(=O)N/N=C2/C[C@@H](O)[C@@H](O)[C@@H]3[C@@H]4C(=O)N(C(C)(C)C)C(=O)[C@H]4CC[C@@H]23)cc1 | 15.6% | · | · | · | · | · | · | · | · | ·
CS(=O)(=O)Nc1cccc(-c2ccc3ncnc(NCc4cccnc4)c3c2)c1 | 24.4% | · | -2.5% | · | · | · | · | · | · | ·
CCN(c1ccccc1)S(=O)(=O)c1ccc(NC(=O)c2nc(S(C)(=O)=O)ncc2Cl)cc1 | 20µM* | 16.8µM* | 39.8µM* | 31.6µM* | -8.6% | 1.8 | 13.4* | ? | ? | 16.4µM*
COc1ccc(OC)c2c1C(=O)C(Cl)=C(Cl)C2=O | 0.501µM* | 2.12µM* | 22.4µM* | · | -0.3% | 1.3 | 8.44* | ? | 1.64µM* | 5.17µM*
CCC(C(=O)N1CCN(c2ccccc2)CC1)n1c(C)c2cnn(-c3ccccc3)c(=O)c2c1C (stereo not given) | · | · | 14.1% | -22.0%[59 µM] | · | · | · | · | · | ·
O=C(NCCC1=CCCCC1)c1ccc2c(c1)N(Cc1ccccc1F)C(=O)c1ccccc1S2=O (stereo not given) | · | · | 4.9% | 1.3%[59 µM] | · | · | · | · | · | ·
Cc1ccccc1C(=O)Nc1ccc(S(=O)(=O)NCC2CCCO2)cc1 (stereo not given) | · | -1.2% | · | · | · | -3.3 | · | · | · | ·
COc1ccccc1CNc1ncnc2ccc(-c3cccnc3)cc12 | -2.3% | · | -0.3% | · | · | · | · | · | · | ·
CN1CCC2(CC1)N=C(c1ccc(F)cc1)C(=S)N2C(=O)c1ccc(C(C)(C)C)cc1 | 50.1µM* | 23.8µM* | ? | 10µM* | 1.4% | 1.6 | ? | ? | ? | ?
COc1ccc(NC(=O)C2CCN(S(=O)(=O)c3ccc4c(c3)CCCC(=O)N4)CC2)cc1Cl | · | · | 5.9% | -6.2%[59 µM] | · | · | · | · | · | ·
O=S(=O)(/N=C(\Sc1ccccc1)c1ccccc1)c1ccc(Cl)cc1 | 35.5µM* | 2.38µM* | 79.4µM* | ? | -1.7% | 1.4 | 11.9* | ? | 27.2% | ?
CCCc1c(OCCCOc2ccc(OCC(=O)O)cc2)ccc(CC=O)c1O | -11.0% | · | 35.5µM* | · | · | · | · | · | · | · | USP1 UbRho=59.1µM*
O=C(Oc1csc(=S)n1C(=O)c1ccccc1)c1ccccc1 | 39.8µM* | 2.99µM* | ? | 1µM* | -3.1% | -1.9 | ? | 8.91µM* | -4.6% | 13.5%
COC(=O)C/C=C/[C@@H](C)[C@H](NC(=O)OCC(Cl)(Cl)Cl)c1cccc(OC)c1 | 20.5% | · | -3.0% | · | · | · | · | · | · | ·

High-throughput results from PubChem BioAssay.
